According to PubChem BioAssay AID651784 (National Center for Advancing Translational Sciences (NCATS), 2012):
Records with an inconclusive call do not appear. Active and inactive are the calls of the source. Calls follow the shape of the dose curve; as a rule, active = well fitted inhibition curve with a large enough effect; inconclusive = small, poorly fitted or top-dose-only effect; inactive = no such curve, though single readings can be large or run the other way.

experiment: Acumen qHTS Assay for Inhibitors of the mTORC1 Signaling Pathway in MEF (Tsc2-/-, p53-/-) Cells: Hit Validation; settings: Acumen imaging; activity change, negative = inhibition: at 37.3 µM (top of the series);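 also: phospho-rpS6 Ser235/236 immunofluorescence normalized to propidium iodide cell count; nearly all actives have a fitted effect of over 65% in size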;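 as to activity change, negative = inhibition: cells exposed to compound for 24 hours; plate controls were DMSO for no effect and 7.5 nM rapamycin control for full effect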
Potency is read from the fitted curve at half-maximal effect.

Structure (SMILES)	Potency	activity change, negative = inhibition [%]
COc1ccc(CNC(=O)c2cccc(N3CCCS3(=O)=O)c2)cc1OC	5.21 µM (active)	
COc1ccccc1C(=O)Nc1ccc2nc(N3CCC(C)CC3)cc(C)c2c1		-19.9
CCCCC1CCC(C(=O)N2CC(=O)Nc3ccc(Cl)cc3C2c2ccc(F)cc2)CC1 (configuration not stated)		-41.1
CCOC(=O)c1c(NC(=O)c2cc(CC)on2)sc(C(C)=O)c1C		12
O=C(c1ccc(CS(=O)c2ccccc2Cl)o1)N1CCN(c2cccc(Cl)c2)CC1 (configuration not stated)	0.521 µM (active)	
COc1ccc(S(=O)(=O)NCCc2csc3nc(-c4ccc(Cl)cc4)nn23)cc1C	11.7 µM (active)	
O=C(NCC1CCN(Cc2cccc(Cl)c2)CC1)Nc1ccc(F)c(Cl)c1	9.27 µM (active)	
CCC(Sc1nncn2c1cc1oc(C)cc12)C(=O)Nc1ccc(F)cc1 (configuration not stated)		12.3
Cc1cccc(N2CCN(C(=O)C3CCN(C(=O)c4cc5sccc5n4C)CC3)CC2C)c1 (configuration not stated)		-39.1
O=C(NCCN1CCN(c2cccc(Cl)c2)CC1)Nc1ccccc1C(F)(F)F		-3.27
COc1cc(C)ccc1OCCn1c(-c2ccc(Cl)cc2)nc2ccccc2c1=O		-1.14
Cc1ccc(C(=O)CC2(O)C(=O)N(Cc3ccccc3F)c3ccccc32)cc1 (configuration not stated)		-11.8
Cc1ccc(CN(Cc2cccn2-c2nnc(N3CCCC3=O)s2)C(=O)Nc2ccccc2C(F)(F)F)cc1		-12.7
CCc1ccc(S(=O)(=O)N(C(=O)Oc2ccccc2)c2ccc3oc(C)c(C(=O)OC)c3c2)cc1		-70.3
N=c1n(CCN2CCCCC2)c2ccccc2n1CC(O)COc1ccc(Cl)cc1Cl (configuration not stated)	5.21 µM (active)	
CCN(CC)CCOC(=O)c1ccc(NC(=O)c2nn(-c3ccc(C)cc3)c(=O)c3c2c2ccccc2n3C)cc1	4.14 µM (active)	
CCS(=O)(=O)c1ncc(Cl)c(C(=O)N(Cc2ccccc2)c2ccc(OC)cc2)n1	2.93 µM (active)	
CCOc1ccc(CCNCc2c(C(=O)O)n(Cc3ccc(C)cc3)c3cc(OC)ccc23)cc1		-26.5
CCC1=Nc2cc(C(=O)NC3CCC(C)CC3)ccc2Sc2ccc(C)cc21 (configuration not stated)	1.47 µM (active)	

Structure (SMILES)	Potency	activity change, negative = inhibition [%]
COc1ccc(CCNC(=O)C(C)n2nc(C)c3sc4ccccc4c3c2=O)c(OC)c1 (configuration not stated)		-17.7
CCc1cnc2c(c1SCC(=O)NCc1ccc(F)cc1)c(=O)n(C)c(=O)n2C		5.42
COc1ccc(S(=O)(=O)N(CCc2ccccc2)CC(=O)Nc2cccc(OC)c2)cc1		-19.2
Cc1cccc(OCC(=O)Nc2ccc(-c3nc4cc(C)ccc4o3)c(O)c2)c1	6.56 µM (active)	
COC(=O)c1ccc(Nc2nnc(-c3ccc(C)c(S(=O)(=O)N4CCN(C)CC4)c3)c3ccccc23)cc1		-21.5
COc1ccc(-c2nc(S(=O)(=O)c3ccc(Cl)cc3)c(N3CCCCCC3)o2)cc1		2.12
COc1ccc(S(=O)(=O)Nc2ccc3oc4c(c3c2)CCCC4)cc1		1.17
CCCCS(=O)(=O)c1oc(-c2ccc(F)cc2)nc1S(=O)(=O)c1ccc(C)cc1	4.65 µM (active)	
CCOc1ccccc1NS(=O)(=O)c1ccc(-c2cnc(C3CC3)o2)cc1	0.464 µM (active)	
CCOc1ccc(NC(=O)N(Cc2c[nH]c3ccccc23)C2CCCCCC2)cc1		-15.9
COc1ccc(OCC(=O)Nc2ccc3nn(-c4ccc(OC)cc4)nc3c2)cc1		11.1
CCCCS(=O)(=O)c1oc(-c2cccs2)nc1S(=O)(=O)c1ccc(F)cc1	3.69 µM (active)	
Cc1ccc2nc(-c3cccc(NC(=O)c4cccc5ccccc45)c3)oc2c1		-72.4
O=C(Nc1ccc2oc(-c3ccc4ccccc4c3)nc2c1)c1cc(Br)ccc1Cl	9.27 µM (active)	
CCCN1C(=O)C(Cc2nc3ccccc3c(=O)n2CC)c2cc(Br)ccc21 (configuration not stated)		4.78
COc1cc(Nc2nc(SCC(=O)c3ccc(Cl)c(Cl)c3)nc3ccccc23)cc(OC)c1		-51.7
Cc1noc(/C=C/N(C)C)c1S(=O)(=O)N1CCCC(C(=O)Nc2ccc(F)cc2F)C1 (configuration not stated)	1.85 µM (active)	
CCOc1ccccc1Nc1nc(-c2cccc(Cl)c2)c2c(n1)-c1ccccc1OC2		-15.1
